Measurements reported in PubChem BioAssay (Tox21).
Results filed as inconclusive are left out. The source made the active and inactive calls. Unless noted, the call rests on the fitted dose curve; in most records, active means well fitted curve in the direction sought with a large enough effect in the repeat runs; inconclusive means weak or mixed curves; inactive means no such curve, though single readings can be large; an effect the other way counts as inactive or inconclusive.

How the values were obtained:
[1] = qHTS assay to identify small molecule antagonists of the thyroid receptor (TR) signaling pathway (AID 743065); further: series mostly up to about 70 µM; nearly all actives have a fitted effect of over 55% in size
Summary of the method: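 Antagonism measured as loss of luciferase signal in GH3 cells stably carrying a TRE-luciferase reporter, co-treated with compound and T3 (1 nM final) for 23.5 h at 37 C. Viability was read in the same well by CellTiter-Fluor.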

[2] = system: thyroid hormone receptor (rat, GH3 cells); assay: qHTS assay to identify small molecule agonists of the thyroid receptor (TR) signaling pathway (AID 743066; calls by dose curve)
[3] = target: Estrogen receptor (Homo sapiens) (UniProt P03372); assay: qHTS assay to identify small molecule antagonists of the estrogen receptor alpha (ER-alpha) signaling pathway (AID 743069; active means well fitted curve in the direction sought with a large enough effect in the signal ratio in the repeat runs, not every such curve was filed as active; the % refers to the signal ratio)
Sequence of Estrogen receptor (Homo sapiens) (P03372 whole entry, looked up): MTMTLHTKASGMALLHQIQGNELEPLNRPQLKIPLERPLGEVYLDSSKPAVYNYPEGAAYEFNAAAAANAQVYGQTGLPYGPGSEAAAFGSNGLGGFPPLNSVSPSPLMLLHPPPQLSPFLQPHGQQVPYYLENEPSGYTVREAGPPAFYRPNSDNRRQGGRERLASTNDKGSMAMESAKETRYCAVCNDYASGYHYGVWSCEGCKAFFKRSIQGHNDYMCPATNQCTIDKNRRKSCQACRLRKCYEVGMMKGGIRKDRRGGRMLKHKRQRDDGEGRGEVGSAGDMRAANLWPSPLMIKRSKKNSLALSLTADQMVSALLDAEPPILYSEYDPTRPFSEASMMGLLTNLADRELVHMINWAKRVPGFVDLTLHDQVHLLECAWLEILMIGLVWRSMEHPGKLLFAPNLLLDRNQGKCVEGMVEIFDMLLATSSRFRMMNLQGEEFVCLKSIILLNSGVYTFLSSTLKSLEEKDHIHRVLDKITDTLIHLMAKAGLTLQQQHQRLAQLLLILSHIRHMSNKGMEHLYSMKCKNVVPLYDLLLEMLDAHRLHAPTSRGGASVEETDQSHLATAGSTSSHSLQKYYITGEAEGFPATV
Summary of the method: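 ER-alpha-UAS-bla GripTite HEK293 line; 2% charcoal-stripped FBS overnight; plated, 4 hr 37C/5% CO2; cpd in DMSO + 17beta-estradiol, 18 hr 37C; LiveBLAzer B/G FRET substrate 2 hr RT; fluorescence intensity.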

[4] = qHTS assay to identify small molecule antagonists of the estrogen receptor alpha (ER-alpha) signaling pathway - cell viability counter screen (AID 743074; calls by dose curve;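 further: HEK293 cells carrying ER-alpha-UAS-bla reporter stimulated with 17beta-estradiol; nearly all actives have a fitted effect of over 45% in size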)
[5] = target: Estrogen receptor (Homo sapiens) (UniProt P03372); assay: qHTS assay to identify small molecule agonists of the estrogen receptor alpha (ER-alpha) signaling pathway (AID 743075; calls by dose curve;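 further: HEK293 GripTite cells with ER-alpha and UAS-driven beta-lactamase reporter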)
[6] = target: Estrogen receptor (Homo sapiens) (UniProt P03372); assay: qHTS assay to identify small molecule agonists of the estrogen receptor alpha (ER-alpha) signaling pathway using the BG1 cell line (AID 743079); further: nearly all actives have a fitted effect of over 20% in size
[7] = qHTS assay to identify small molecule antagonists of the estrogen receptor alpha (ER-alpha) signaling pathway using the BG1 cell line (AID 743080; calls by dose curve;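 further: BG1 cells stimulated with 17beta-estradiol alongside compound; series mostly up to about 70 µM; nearly all actives have a fitted effect of over 25% in size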)
Summary of the method: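 Endogenous full-length ER-alpha in BG1-Luc-4E2 cells drives a stably integrated 4×ERE luciferase gene; compounds were tested against 17beta-estradiol over 21.5 h, with luminescence and multiplexed viability fluorescence recorded.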

[8] = qHTS assay to identify small molecule antagonists of the estrogen receptor alpha (ER-alpha) signaling pathway using the BG1 cell line - cell viability counter screen (AID 743081);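 further: compound given together with 17beta-estradiol as the ER stimulus; series mostly up to about 70 µM; nearly all actives have a fitted effect of over 45% in size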
[9] = target: Aromatase (Homo sapiens) (UniProt P11511); assay: qHTS assay to identify aromatase inhibitors (AID 743083); further: series mostly up to about 70 µM; nearly all actives have a fitted effect of over 55% in size
Sequence of Aromatase (Homo sapiens) (P11511 whole entry, looked up): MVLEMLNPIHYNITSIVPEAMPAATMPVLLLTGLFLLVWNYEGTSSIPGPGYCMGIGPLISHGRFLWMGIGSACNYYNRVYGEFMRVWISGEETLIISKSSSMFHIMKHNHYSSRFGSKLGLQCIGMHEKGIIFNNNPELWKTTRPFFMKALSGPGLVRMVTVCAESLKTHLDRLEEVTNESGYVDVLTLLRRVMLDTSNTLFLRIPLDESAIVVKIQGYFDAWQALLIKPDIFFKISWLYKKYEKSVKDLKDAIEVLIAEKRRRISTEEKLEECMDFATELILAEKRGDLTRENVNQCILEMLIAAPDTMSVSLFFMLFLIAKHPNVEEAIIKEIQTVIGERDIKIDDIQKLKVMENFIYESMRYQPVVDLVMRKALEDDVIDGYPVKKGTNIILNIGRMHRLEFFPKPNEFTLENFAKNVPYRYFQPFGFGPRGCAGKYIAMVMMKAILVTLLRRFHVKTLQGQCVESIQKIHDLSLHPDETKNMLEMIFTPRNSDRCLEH

[10] = qHTS assay to identify aromatase inhibitors - cell viability counter screen (AID 743084);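 further: cells stimulated with testosterone during compound exposure; nearly all actives have a fitted effect of over 55% in size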
[11] = target: Aryl hydrocarbon receptor (Homo sapiens) (UniProt P35869); assay: qHTS assay to identify small molecule that activate the aryl hydrocarbon receptor (AhR) signaling pathway (AID 743085);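 further: HG2L7.5c1 human HepG2 liver cells with stably integrated DRE-driven firefly reporter; series mostly up to about 70 µM; nearly all actives have a fitted effect of over 15% in size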
Sequence of Aryl hydrocarbon receptor (Homo sapiens) (P35869 whole entry, looked up): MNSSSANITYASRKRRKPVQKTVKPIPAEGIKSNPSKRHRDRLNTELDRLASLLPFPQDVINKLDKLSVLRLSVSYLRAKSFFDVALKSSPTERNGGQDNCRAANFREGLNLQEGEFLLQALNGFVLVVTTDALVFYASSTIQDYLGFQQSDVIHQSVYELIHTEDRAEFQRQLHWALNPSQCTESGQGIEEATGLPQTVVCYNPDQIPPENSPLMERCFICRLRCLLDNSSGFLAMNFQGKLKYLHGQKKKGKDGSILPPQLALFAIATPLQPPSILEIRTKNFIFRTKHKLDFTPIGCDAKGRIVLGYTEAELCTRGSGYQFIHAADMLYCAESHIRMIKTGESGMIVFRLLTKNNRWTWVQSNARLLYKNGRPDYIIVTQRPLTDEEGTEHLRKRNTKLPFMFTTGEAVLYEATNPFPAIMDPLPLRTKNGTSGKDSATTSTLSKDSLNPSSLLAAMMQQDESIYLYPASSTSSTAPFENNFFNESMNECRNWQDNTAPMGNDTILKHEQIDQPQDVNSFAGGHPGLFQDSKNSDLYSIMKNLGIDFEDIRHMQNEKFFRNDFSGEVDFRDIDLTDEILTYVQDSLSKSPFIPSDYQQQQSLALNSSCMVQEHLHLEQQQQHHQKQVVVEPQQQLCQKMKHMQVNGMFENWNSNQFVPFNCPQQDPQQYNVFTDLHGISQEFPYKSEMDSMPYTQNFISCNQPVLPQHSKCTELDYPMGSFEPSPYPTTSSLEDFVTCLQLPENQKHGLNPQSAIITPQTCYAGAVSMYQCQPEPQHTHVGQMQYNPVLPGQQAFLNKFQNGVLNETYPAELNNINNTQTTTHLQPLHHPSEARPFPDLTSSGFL
Summary of the method: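 Steps: seed HepG2-AhR-luc cells; allow 5 h at 37C; pin-transfer test compound or vehicle; incubate 24 h at 37C; add viability dye (30 min, 37C) and read fluorescence; add luciferase substrate (30 min, RT) and read luminescence.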

[12] = qHTS assay to identify small molecule that activate the aryl hydrocarbon receptor (AhR) signaling pathway - cell viability counter screen (AID 743086);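 further: HepG2 liver cells carrying the AhR DRE luciferase reporter; series mostly up to about 70 µM; nearly all actives have a fitted effect of over 45% in size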
Summary of the method: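 Cytotoxicity counter screen: CellTiter-Fluor signal (30 min, 37 C) in 4000 HepG2 cells/well carrying the DRE-luciferase reporter, following 24 h compound exposure at 37 C.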

[13] = target: Peroxisome proliferator-activated receptor gamma (Homo sapiens) (UniProt P37231); assay: qHTS assay to identify small molecule agonists of the peroxisome proliferator-activated receptor gamma (PPARg) signaling pathway (AID 743094; active means well fitted activation curve with a large enough effect in the signal ratio in the repeat runs, not every such curve was filed as active; the % refers to the signal ratio)
Sequence of Peroxisome proliferator-activated receptor gamma (Homo sapiens) (P37231 whole entry, looked up): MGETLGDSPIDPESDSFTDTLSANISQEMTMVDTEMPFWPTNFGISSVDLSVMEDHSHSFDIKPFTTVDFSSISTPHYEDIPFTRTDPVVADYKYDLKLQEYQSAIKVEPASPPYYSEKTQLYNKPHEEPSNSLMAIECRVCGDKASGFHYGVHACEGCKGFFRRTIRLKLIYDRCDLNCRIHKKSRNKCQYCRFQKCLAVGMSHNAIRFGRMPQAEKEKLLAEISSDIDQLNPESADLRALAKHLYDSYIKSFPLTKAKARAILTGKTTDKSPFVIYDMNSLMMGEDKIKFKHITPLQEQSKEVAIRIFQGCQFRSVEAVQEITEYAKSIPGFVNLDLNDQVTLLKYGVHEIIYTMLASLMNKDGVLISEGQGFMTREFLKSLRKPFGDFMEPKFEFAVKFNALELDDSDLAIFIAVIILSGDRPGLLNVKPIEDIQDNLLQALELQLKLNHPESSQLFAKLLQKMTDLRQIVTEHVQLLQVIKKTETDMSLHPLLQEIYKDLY
Summary of the method: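 Compounds dissolved in DMSO were added to PPARg UAS-bla HEK293H cells for 17 h at 37C, and reporter expression was quantified by fluorescence intensity after 1 h with LiveBLAzer B/G FRET substrate.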

[14] = target: Peroxisome proliferator-activated receptor gamma (Homo sapiens) (UniProt P37231); assay: qHTS assay to identify small molecule antagonists of the peroxisome proliferator-activated receptor gamma (PPARg) signaling pathway (AID 743191; calls by dose curve; further: series mostly up to about 63 µM; nearly all actives have a fitted effect of over 30% in size)
Summary of the method: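 Beta-lactamase reporter under UAS control in HEK293H PPARg-bla cells; compound treatment 17 h at 37C. Read-out: fluorescence intensity after 1 h room-temperature incubation with LiveBLAzer B/G FRET substrate.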

[15] = qHTS assay to identify small molecule antagonists of the peroxisome proliferator-activated receptor gamma (PPARg) signaling pathway - cell viability counter screen (AID 743194); further: nearly all actives have a fitted effect of over 55% in size
Summary of the method: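 Viability was measured as CellTiter-Glo luminescence in GeneBLAzer PPARg UAS-bla HEK293H cells. These cells had been exposed 17 h at 37 C to compounds together with rosiglitazone at 50 nM final, with the beta-lactamase readout taken in the same wells.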

[16] = qHTS assay for small molecule agonists of the antioxidant response element (ARE) signaling pathway (AID 743202; active means well fitted activation curve with a large enough effect in the signal ratio in the repeat runs, not every such curve was filed as active; the % refers to the signal ratio)
Summary of the method: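 Quantitative high-throughput format in HepG2 cells bearing an integrated ARE-beta-lactamase reporter. Compound exposure lasted 16 h at 37 C, and fluorescence was read 2 h after adding LiveBLAzer B/G substrate at room temperature.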

[17] = qHTS assay for small molecule activators of the heat shock response signaling pathway - cell viability counter screen (AID 743209); further: nearly all actives have a fitted effect of over 50% in size
Summary of the method: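 Readout: CellTiter-Glo luminescence, 30 min at room temperature. System: HSE-bla HeLa cells, 1500/well, plated overnight. Treatment: compounds in DMSO, 5 h at 37 C.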

[18] = qHTS assay for small molecule activators of the heat shock response signaling pathway (AID 743210; active means well fitted activation curve with a large enough effect in the signal ratio in the repeat runs, with a control signal flat, not every such curve was filed as active; the % refers to the signal ratio;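 further: HeLa cells with beta-lactamase reporter driven by heat shock elements; series mostly up to about 63 µM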)
Summary of the method: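 HeLa HSE-bla cells, overnight plating; cpd in DMSO 5 h, 37 C; LiveBLAzer B/G FRET substrate 2.5 h RT; fluorescence intensity read.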

[19] = qHTS assay to identify small molecule agonists of the peroxisome proliferator-activated receptor delta (PPARd) signaling pathway - cell viability counter screen (AID 743211); further: nearly all actives have a fitted effect of over 55% in size
Summary of the method: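 Viability of GeneBLAzer PPARd UAS-bla HEK293H cells was assessed after 17 h compound incubation at 37C, using CellTiter-Glo reagent added after the reporter read and luminescence recorded 30 min later.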

[20] = qHTS assay for small molecule agonists of the antioxidant response element (ARE) signaling pathway - cell viability counter screen (AID 743203; calls by dose curve; further: nearly all actives have a fitted effect of over 55% in size)
Summary of the method: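 Following 16 hrs of compound treatment at 37C, HepG2 cells with an ARE-controlled beta-lactamase gene were lysed with CellTiter-Glo. Luminescence was read after 30 min at room temperature.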

Measured: Potency

Cc1ccc2ncccc2c1
inactive: [1] | [2] | [3] | [4] | [5] | [6] | [7] | [8] | [9] | [10] | [11] | [12] | [13] | [14] | [15] | [16] | [17] | [18] | [19]

C=CC(C)CCCC(C)(C)O (stereo not given)
inactive: [1] | [2] | [3] | [4] | [5] | [6] | [7] | [8] | [9] | [10] | [11] | [12] | [13] | [14] | [15] | [16] | [20] | [17] | [19]

C=C(C)C(=O)OCC(C)C
inactive: [1] | [2] | [3] | [4] | [5] | [6] | [7] | [8] | [9] | [10] | [11] | [12] | [14] | [15] | [16] | [20] | [17] | [18] | [19]

O=C1CCCC1
inactive: [1] | [2] | [3] | [4] | [5] | [6] | [7] | [8] | [9] | [10] | [11] | [12] | [13] | [14] | [15] | [16] | [17] | [18] | [19]

CCCCCCC=O
inactive: [1] | [2] | [3] | [4] | [5] | [6] | [7] | [8] | [9] | [10] | [11] | [12] | [13] | [14] | [15] | [16] | [20] | [17] | [18] | [19]

CC(C)OC(=O)COc1ccc(Cl)cc1Cl
inactive: [1] | [2] | [3] | [4] | [5] | [6] | [7] | [8] | [9] | [10] | [11] | [12] | [14] | [15] | [16] | [20] | [17] | [18] | [19]

O=c1[nH]cnc2[nH]ncc12
inactive: [1] | [2] | [3] | [4] | [5] | [6] | [7] | [8] | [9] | [10] | [11] | [12] | [13] | [14] | [15] | [16] | [20] | [17] | [18] | [19]

CCCCCCCO
inactive: [1] | [2] | [3] | [4] | [5] | [6] | [7] | [8] | [9] | [10] | [11] | [12] | [13] | [14] | [15] | [17] | [18] | [19]

CCc1ccccc1CC
inactive: [1] | [2] | [3] | [4] | [5] | [6] | [7] | [8] | [9] | [10] | [11] | [12] | [13] | [14] | [15] | [16] | [20] | [17] | [18] | [19]

Cc1ccc(S(=O)(=O)N=C=O)cc1
inactive: [1] | [2] | [3] | [4] | [5] | [6] | [7] | [8] | [9] | [10] | [11] | [12] | [14] | [15] | [16] | [17] | [18] | [19]

CSc1ccc(Cl)cc1
inactive: [1] | [2] | [3] | [4] | [5] | [6] | [7] | [8] | [9] | [10] | [11] | [12] | [14] | [15] | [16] | [17] | [18] | [19]

CC1(C)NC(=O)NC1=O
inactive: [1] | [2] | [3] | [4] | [5] | [6] | [7] | [8] | [9] | [10] | [11] | [12] | [14] | [15] | [16] | [20] | [17] | [18] | [19]

CCCCC(C=O)CC (stereo not given)
inactive: [1] | [2] | [3] | [4] | [5] | [6] | [7] | [8] | [9] | [10] | [11] | [12] | [14] | [15] | [16] | [20] | [17] | [19]

O=C(OCC1CCC2OC2C1)C1CCC2OC2C1 (stereo not given)
inactive: [1] | [2] | [3] | [4] | [5] | [6] | [7] | [8] | [9] | [10] | [11] | [12] | [13] | [14] | [15] | [16] | [20] | [17] | [18] | [19]

CC(C)(Oc1ccc(CCNC(=O)c2ccc(Cl)cc2)cc1)C(=O)O
inactive: [1] | [2] | [3] | [4] | [5] | [6] | [7] | [8] | [9] | [10] | [11] | [12] | [14] | [15] | [16] | [20] | [17] | [18] | [19]
